# ChEMBL document CHEMBL3988442, “University of Dundee, Small-Polar-MMV Screening Library” (2021)
# In all, about 53,000 compounds went through this assay and about 900 (1.7%) showed an effect of 50% or more. The full list was thinned out, with strong results kept by preference.
# Tested on: Mycobacterium tuberculosis
# Assay: Cornell - Phenotypic assay to identify agents that inhibit growth of Mycobacterium tuberculosis
# Format: functional
# Parameters: scale not given: direction of the effect not stated beside the values
# Details: 10 mM as filed; unlikely as a test dose
row,SMILES,Percent Effect
1,Cc1nnc(CN(Cc2ccc3c(c2)OCO3)C2CCC(C)CC2)o1 (stereo not drawn),50.97%
2,CN(Cc1nccs1)c1nc(-c2ccccn2)nc2c1CCNCC2,28.38%
3,Cn1nc(-c2cccc(Cl)c2)c(Br)c1C(=O)O,24.18%
4,COc1c(C)cc(C(C(=O)O)N(C)Cc2ccn[nH]2)cc1C (stereo not drawn),14.99%
5,COC(=O)COc1c(F)cc(Br)cc1C(C)=O,-28.15%
6,Cc1nn(C)c2nc(N(Cc3cnn(C)c3)C3CCCCC3)sc12,56.52%
7,CN(C)[C@H]1CCCCN(C(=O)c2cccc(N3CCS(=O)(=O)CC3)c2)C1,-27.17%
8,Cc1cc2ccccc2n1CCC(=O)N1CCN(C)CC1C(N)=O (stereo not drawn),81.47%
9,CN1CCN(Cc2cn3c(n2)CN(Cc2ccncc2)CC3)CC1,-19.75%
10,CCN1CC(CN(C)c2cc(C)nc(N)n2)Oc2ccccc21 (stereo not drawn),100.1%
11,OC(COc1ccccc1Br)COC1CCOCC1 (stereo not drawn),10.03%
12,CS(=O)(=O)N1CCCC(c2nc(-c3ccccc3)c[nH]2)C1 (stereo not drawn),4.975%
13,OCc1ccc(Cl)c(NCc2cccnc2)c1,-14.09%
14,CCn1ccnc1CN(C)C(C(=O)O)c1ccc(C(C)(C)C#N)cc1 (stereo not drawn),-8.491%
15,Cc1nc(C)c(C(C)NCc2c(C(C)C)nn(C)c2N(C)C)s1 (stereo not drawn),21.22%
16,Cc1nc(CN2CCCN(C(=O)CC(C)n3cccc3)CC2)cs1 (stereo not drawn),7.748%
17,CC(C)c1nn(C)c(N(C)C)c1CNCc1ccnn1C,65.83%
18,CCS(=O)(=O)N1CCc2c(cccc2NC(=O)NCCOC)C1,16.78%
19,CC(=O)N1CCOC(c2ccnc(N(C)C)n2)C1 (stereo not drawn),23.94%
20,CCN1CCc2cc(-c3cncn3CCNC3CCS(=O)(=O)C3)ccc21.Cl (stereo not drawn),12.29%
21,CCCC1(CO)CCCN(c2ncnc3c2c(C)nn3C)C1 (stereo not drawn),-13.93%
22,CCN(CC)C1CCN(C(=O)NCc2cccc(-n3ccnc3)c2)C1 (stereo not drawn),34.25%
23,CS(=O)(=O)N1CCCCC1c1ccc(Nc2cnccn2)nc1 (stereo not drawn),21.12%
24,O=C(C1CCN(c2ccnc3ccc(Br)cc23)CC1)N1CCOCC1,-18.98%
25,Cc1cc(NC(=O)Cc2ccccc2O)cnc1N1CCCCC1,28.35%
26,COCc1nc2cc(NCc3cc[nH]n3)ccc2o1,106.8%

row,SMILES,Percent Effect
1,CO[C@@H]1CCN(Cc2ccccn2)[C@@H]2CN(Cc3ccco3)C[C@@H]21.O=C(O)C(F)(F)F.O=C(O)C(F)(F)F.O=C(O)C(F)(F)F,-14.11%
2,O=C1NCC2(CCCN(c3ncnc4c3CCC4)CC2)O1 (stereo not drawn),11.26%
3,CCCS(=O)(=O)N1CCC2(CC1)CN(CC1CCOC1)c1ccccc12.O=C(O)C(F)(F)F (stereo not drawn),53.88%
4,Cc1noc(C)c1CN(C)Cc1csc(-c2ccc(C(C)C)cc2)n1,63.13%
5,O=C(NCc1ccc(Br)cc1F)C1(O)CCSCC1,15.88%
6,Cn1cc(CN(Cc2ccccn2)Cc2ccccc2Cl)cn1,9.224%
7,Cn1cc(NC(=O)N2CCC(NS(C)(=O)=O)CC2)ccc1=O,73.41%
8,COCCN1CCN(Cc2cccc(C(=O)N(C)C)c2)CC1,-27.32%
9,N[C@H]1CC[C@@H](n2cc(C(=O)NC3COc4ccccc43)nn2)CC1 (stereo partly drawn),8.791%
10,Cc1noc(C)c1CNC(=O)C(C)Oc1ccccc1F (stereo not drawn),-2.201%
11,CN(C)C(=O)C1(C)CN(Cc2cn(C)c3ccccc23)CCO1 (stereo not drawn),34.96%
12,CCN(CC)C(=O)CCc1c(C)nc2cc(O)nn2c1C,7.759%
13,O=C(NCCCOCC1CCCO1)c1cccnc1N1CCOCC1 (stereo not drawn),-37.06%
14,COc1cccc(N2CCN(CC(O)c3cc(C)ccc3C)CC2)c1 (stereo not drawn),-17.91%
15,Cc1oncc1C(=O)N1CCOCC2(CCN(c3ccccn3)C2)C1.O=C(O)C(F)(F)F (stereo not drawn),-11.19%
16,CCOCC(=O)Nc1ccc(N2CCSCC2)cc1C,35.44%
17,COc1ccc(-c2nc(CN3CCCC(OC)C3)c(C)o2)c(F)c1 (stereo not drawn),56.05%
18,Cc1nc(-n2nc(C3CC3)cc2NC(=O)C(C)C)[nH]c(=O)c1C,77.31%
19,Cl.O=C(CN1CCCC1)Nc1c2c(cc3c1CCC3)CCC2,40.53%
20,CCCN1C[C@H]2CC[C@@H]1CN(Cc1ccc(Cn3cccn3)cc1)C2,-2.42%
21,c1ccc(-n2ncc(CN3CCCC(Cn4cncn4)C3)n2)cc1 (stereo not drawn),2.145%
22,Cc1cc2cccc(NC(=O)N3CCC(N4CCSCC4)CC3)c2o1,26.32%
23,COc1cccc([C@@H]2CCN(Cc3cn(C)c4ccccc34)C[C@H]2O)c1,-6.919%
24,Cc1ccc(CNC(C)(C)c2noc(C(C)(C)C)n2)o1,-0.4607%
25,CCN1CCN(C(=O)NCc2cccnc2-n2cccn2)CC1,-23.25%
26,CNc1ccnc(NCC(=O)Nc2cc(C)ccc2OC)n1,-15.75%

row,SMILES,Percent Effect
1,O=C(Nc1ccnc(OC2CCOC2)c1)c1ccc(F)cc1Cl (stereo not drawn),1.296%
2,CN(C)CC(=O)N1CC2(CCN(C(=O)Nc3ccccc3)C2)C1.O=C(O)C(F)(F)F,-36.23%
3,Cc1cnn(C2CN(Cc3nc(-c4cccnc4)no3)C2)c1,3.209%
4,CO[C@H]1CCN(c2nnc(C)s2)C[C@@H]1Cc1cccc(C)c1.O=C(O)C(F)(F)F,15.98%
5,COCCCN1C(=O)CC(N2CCN(c3ccc(F)cc3)CC2)C1=O (stereo not drawn),4.554%
6,O=C(CCC(=O)N1CCC(OCc2cccnc2)CC1)c1ccccc1,-10.19%
7,Cc1cnc(-c2nc(NC3CC3)ncc2-c2cc(C)no2)cn1,-18.55%
8,COC(=O)[C@@H]1Cc2c[nH]c3cccc(c23)[C@H](CC(C)C)N1,105.3%
9,O=S(=O)(N1CCCCCC1)N1CCN(Cc2ccc(F)cc2Br)CC1,10.21%
10,CN(C)C(=O)Cc1ccccc1NCc1cc(C#N)ccc1F,3.977%
11,Fc1ccc(F)c(CN2CCC(c3cnccn3)CC2)c1,-8.862%
12,Cc1nn(C)c(N(C)C)c1CNC(C)c1cccc(OC(C)C)c1 (stereo not drawn),54.17%
13,CCCc1noc(CCC(=O)N2CCCC2c2ccsc2)n1 (stereo not drawn),22.08%
14,COc1ccncc1NCc1ccsc1,-60.05%
15,Cc1nc(C)c(C(C)NCc2c(C)nn(CC(C)C)c2N(C)C)s1 (stereo not drawn),102.6%
16,COc1ccc(CN(C)CC(=O)Nc2ccc3[nH]c(=O)[nH]c3c2)cc1F,-12.93%
17,Clc1ccc(OCCNC2(c3ccc(Br)cc3)CCOCC2)cc1,68.56%
18,CCC(CN1CCCC1)NC(=O)C1(c2ccc(F)cc2)CC1 (stereo not drawn),38.36%
19,Cn1cc(N2C(=O)CC[C@@H]3[C@H]2CCN3C(=O)c2cscn2)cn1.O=C(O)C(F)(F)F,15.97%
20,FC(F)(F)c1cc(-c2cccs2)nc(N2CCN3CCCC3C2)n1 (stereo not drawn),24.42%
21,CC(C)CCC(=O)N(C)CC(=O)Nc1ccc(Br)cn1,-12.94%
22,CCNC(c1cccnc1)c1ccc(F)c(C)c1 (stereo not drawn),-53.96%
23,CCCN1C[C@H]2CC[C@@H]1CN(Cc1ccc(-n3cccn3)cc1)C2,53.91%
24,COC(=O)Cn1c(C)cc(=O)n2nc(-c3cccs3)nc12,-3.318%
25,CCCc1nc(NC2(COC)CCCC2)c2cnn(C)c2n1,21.48%
26,COc1ccc(C2Nc3cc(Cl)ccc3C3=NCCN32)cc1O (stereo not drawn),10.02%

row,SMILES,Percent Effect
1,Cc1cc(C)n(CC2CN(Cc3cccc(C#N)c3)CCO2)n1 (stereo not drawn),14.78%
2,CC(Cn1cccn1)NCc1nc(-c2ccc3c(c2)OCO3)no1 (stereo not drawn),3.313%
3,CCN(CC1CCCO1)C(=O)Nc1cccc(N2CCOCC2)c1 (stereo not drawn),5.45%
4,Cc1ccc(N2C[C@H]3CCN(Cc4ccncc4)C[C@H]3C2)nn1.O=C(O)C(F)(F)F,-19.26%
5,O=C(CC1CCCC1)N1CCOC(c2nc(-c3ncccn3)no2)C1 (stereo not drawn),12.79%
6,CN1CCc2nnc(C3CCCN3S(=O)(=O)c3ccc(F)cc3)n2CC1 (stereo not drawn),59.34%
7,Cn1cc(CN2CCC(c3cc(COc4ccc(Cl)cc4)[nH]n3)C2)cn1 (stereo not drawn),8.733%
8,CCN(Cc1cccc(C)c1)Cn1nc(C)c2c(C)onc2c1=O,-12.96%
9,Clc1cc(N2CCN(C3CCOCC3)CC2)nc2[nH]ccc12,-30.2%
10,Cc1cc(C)n2c(CNCc3ccc(OC(F)F)cc3)cnc2n1,-7.615%
11,CCc1cc(NC(=O)C(c2cccc(F)c2)N2CCOCC2)[nH]n1 (stereo not drawn),-14.2%
12,Cc1cccc2c1cnn2CCC(=O)NCc1csc(C2CC2)n1,28.59%
13,CN(Cc1cccnc1)[C@@H]1CN(Cc2ccccn2)[C@@H]2CCCO[C@H]12,51.65%
14,Cc1cc(CN2CCCC2c2noc(C3CC3)n2)c2ccccc2n1 (stereo not drawn),12.61%
15,COc1ccccc1C1(CNc2nnc(C)c(C)c2C#N)CCOCC1,-5.763%
16,Cc1cnn(C2CN(Cc3nnc(Cc4ccccc4)o3)C2)c1,75.37%
17,CCN1CCCC(CNC(=O)C2(c3cc(C)cc(C)c3)CCC2)C1 (stereo not drawn),-9.012%
18,O=C(CNc1ccc(OC2CCOC2)cc1)NCc1ccc(F)cc1 (stereo not drawn),70.37%
19,N#Cc1cccnc1NCc1ccc(S(=O)(=O)NCC2CCCO2)cc1 (stereo not drawn),-11.22%
20,O=C(O)C(F)(F)F.O=C1Nc2ccccc2C12CCN(Cc1nccs1)CC2,-8.416%
21,O=C(C1CCOC1)N1C[C@@H]2CCN(C(=O)c3cscn3)[C@@H]2C1 (stereo partly drawn),-35.62%
22,CN(C)CCOC1CC2(CCN(c3cnccn3)CC2)c2ccccc21.O=C(O)C(F)(F)F (stereo not drawn),-38.38%
23,Cc1cc(C2CCCN2CCCc2nc3ccccc3o2)on1 (stereo not drawn),56.86%
24,Cc1ccccc1CCCN1CCS(=O)(=O)CC1C (stereo not drawn),46.6%
25,O=C(c1cccs1)N1CCC2(CC1)CN(c1ccsc1)C(=O)CO2,16.06%
